In PubChem BioAssay AID588342 (National Center for Advancing Translational Sciences (NCATS), 2011):
Hit rate of the full screen: of about 360,000 compounds, about 25,000 (6.9%) were called active. Inconclusive results (about 9%) are left out. The sample as a whole holds a higher share of actives than the screen did. A number with no mark means an inactive call. Calls follow the shape of the dose curve; as a rule, active = well fitted inhibition curve with a large enough effect; inconclusive = small, poorly fitted or top-dose-only effect; inactive = flat fitted curve, though single readings scatter.

Each compound was assayed against Luciferin 4-monooxygenase (Photinus pyralis) (UniProt P08659) (assay: qHTS profiling assay for firefly luciferase inhibitor/activator using purifed enzyme and Km concentrations of substrates (counterscreen for miR-21 project)). Conditions: purified FLuc, luminescence inhibition; series mostly up to 57.5 µM; activity change, negative = inhibition: at the top concentration.
Description: MLPCN Grant: 1 R21 NS059478-01 (miR-21 grant) Assay Provider: NCGC NCGC Assay Overview: Firefly (Photinus pyralis) luciferase is one of the most commonly used transcriptional reporters for a number of reasons. It is considered one of the more dynamically responsive reporters -that is, responsive to changes in reporter transcription - as it requires no post-translational modifications and is enzymatically active directly after protein synthesis (Wood, 1998). Additionally, the half-life of the luciferase protein is short relative to other reporter-gene products (Wood, 1995). Whereas reporters with long half-lives potentially allow for increased signal due to accumulation of reporter-gene product, once accumulated in the cell, dynamic changes in reporter-gene expression may be difficult to detect(Fan and Wood, 2007; Almond et al., 2004). It has been shown that wild-type P. pyralis luciferase has a half-life of approximately […] hours in mammalian cells (Thompson et al., 1991). Firefly luciferase reporter-gene assays are also generally considered one of the most sensitive assay types (Wood, 1995; Wood, 1998). Although light produced in a bioluminescence reaction is of lower intensity than that produced during fluorescence emission, this is offset by little to no background light inherent to luminescent assays. Thus the luciferase reporter can be expressed at much lower levels than fluorescent proteins while still providing robust signal. # However, it was initially observed, in 1991, by Thompson et al., that compounds that resemble the substrates of firefly luciferase (FLuc) can act as competitive inhibitors of the enzyme, and that these compounds, upon interaction with luciferase in the cell, can actually stabilize the protein and increase its half-life. Accumulated intracellular FLuc protein can be measured as an increase in luminescence signal, upon addition of detection reagents (which contain high concentrations of FLuc substrates) commonly used in high-throughput screening. In cell-based reporter gene assays that use FLuc as the reporter gene to quantitate the potential influence of a given compound against the target biology, this apparent increase in luminescence can mistakenly be interpreted as identification of a compound that is active against the target of interest. This is the case for the miR-21 FLuc reporter gene assay used to identify inhibitors of the miR-21 pathway (PubChem AID 2289) - compounds of interest will inhibit miR-21 biogenesis/expression or activity, and are identified by causing an increase in luminescence, due to increased FLuc translation. However, FLuc inhibitory compounds that stabilize the FLuc protein will give an identical read-out, making it difficult to distinguish compounds that are active against the target from those active against FLuc. Previous profiling work to determine the prevalence of compounds that affect FLuc enzymatic activity (PubChem AID 411) identified that ~3% of the MLSMR library (then at ~72K) inhibited FLuc. […] Since the MLSMR had grown to ~350K compounds, and since it was expected that a significant percentage of compounds found active in the miR-21 FLuc assay would be FLuc inhibitors, the library was screened for activity against FLuc using a biochemical assay of purified FLuc and KM concentrations of FLuc substrates (D-luciferin and ATP).
NCGC Assay Protocol Summary: Reagents: 50mM Tris acetate, pH 7.5; 10mM Mg acetate; 10uM D-luciferin (Sigma #L9504); 10uM ATP; 0.01% Tween-20; 0.05% BSA; 10nM P. pyralis luciferase (Sigma #L9506) Control compounds used were two known firefly luciferase inhibitors (compounds (2) and (5) in Auld et al., 2010), and DMSO. […]
Also: nearly all actives have a fitted effect of over 55% in size.
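For activity change, negative = inhibition in this document: plate controls were vehicle for no effect and reference inhibitor for full effect.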

Sequence of Luciferin 4-monooxygenase (Photinus pyralis) (P08659 whole entry, looked up): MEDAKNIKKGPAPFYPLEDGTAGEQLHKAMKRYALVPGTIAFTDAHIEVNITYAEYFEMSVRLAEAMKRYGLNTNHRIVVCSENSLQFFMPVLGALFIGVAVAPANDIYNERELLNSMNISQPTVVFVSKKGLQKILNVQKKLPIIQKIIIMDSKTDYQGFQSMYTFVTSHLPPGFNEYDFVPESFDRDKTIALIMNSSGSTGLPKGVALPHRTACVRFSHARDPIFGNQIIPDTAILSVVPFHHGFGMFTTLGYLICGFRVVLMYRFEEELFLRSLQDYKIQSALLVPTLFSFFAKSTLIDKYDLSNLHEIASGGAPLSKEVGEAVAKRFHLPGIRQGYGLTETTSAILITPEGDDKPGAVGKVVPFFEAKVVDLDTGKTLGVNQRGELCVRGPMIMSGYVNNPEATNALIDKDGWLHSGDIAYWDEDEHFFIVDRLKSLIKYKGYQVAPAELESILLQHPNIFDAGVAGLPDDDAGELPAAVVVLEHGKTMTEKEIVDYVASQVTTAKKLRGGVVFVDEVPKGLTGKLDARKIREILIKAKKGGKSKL

SMILES | activity change, negative = inhibition [%] | Potency
O=C(c1cc(-c2ccc(O)cc2)on1)N1CCOCC1 |  | 9.53 µM (active)
CCN(CC)CCNC(=O)c1ccc(NC(=O)c2cc(-c3ccncc3)nc3ccccc23)cc1 | -1.21 | 
O=C(C1CC1)N1CCc2cc(Br)cc(S(=O)(=O)N3CCN(c4ccccc4F)CC3)c21 | -7.45 | 
O=[N+]([O-])c1ccc2c(c1)C(N1CCOCC1)/C(=C/C1(O)CCCCC1)O2 (configuration not stated) | -4.29 | 
CN(Cc1nc(-c2cnccn2)no1)Cc1n[nH]c2c1CCCCC2 | 2.36 | 
COc1cccc(C(=O)NNS(=O)(=O)c2ccc(F)cc2)c1 | -3.77 | 
CC1Cc2cc(S(=O)(=O)CCC(=O)NCc3ccc(Cl)cc3)ccc2N1C(=O)C1CC1 (configuration not stated) | -4.82 | 
Cc1ccc(C)c(Cn2c(CCCNC(=O)C3CCCCC3)nc3ccccc32)c1 | 5.68 | 
COc1cc(C=O)ccc1Oc1nnnn1-c1ccccc1 | 5.93 | 
COc1cccc(-c2cc(C(=O)Nc3ccc(C)cc3)[nH]n2)c1 | -11.6 | 
Cc1cc(N/N=C\c2ccc(Br)cc2)nc(-n2nc(C)cc2C)n1 | -0.864 | 
O=C1c2ccccc2NC(c2ccc(-c3cccc(Cl)c3)o2)N1O (configuration not stated) |  | 10.7 µM (active)
O=C(Nc1cccc(-c2nc3ccccc3o2)c1)c1cccc(Br)c1 | -18.3 | 
CC(C)C(=O)Nc1ccc2oc(=O)ccc2c1 | -0.984 | 
O=C(CSCc1ccccc1)N1CCc2ccccc21 |  | 2.39 µM (active)
CCn1cc2nc(SCc3cccc(F)c3)n(CCc3ccccc3)c(=O)c2n1 | -12.6 | 
O=C(NC1CCCC1)C(NS(=O)(=O)c1ccc(Br)s1)c1ccccc1 (configuration not stated) | -0.902 | 
CC(=O)N1c2ccc(S(=O)(=O)N(C)CC(=O)N(C)Cc3ccccc3)cc2CC1C (configuration not stated) | 4.32 | 
CCOc1ccccc1NC(=O)Cn1ncc2ccc([N+](=O)[O-])cc21 | -1.68 | 
COc1ccc(C2NC(=S)NC3=C2CCc2ccccc23)cc1OC (configuration not stated) | 4.29 | 
CCOC(=O)c1c(NC(=O)c2cc(CC)on2)sc(C(C)=O)c1C | 0.398 | 
CC(C)c1ccc(NC(=S)NC2CC3C=CC2C3)cc1 (configuration not stated) |  | 10.7 µM (active)
CC(NC(=O)Nc1cccc([N+](=O)[O-])c1)c1ccc2c(c1)OCO2 (configuration not stated) | -1.01 | 

SMILES | activity change, negative = inhibition [%] | Potency
CC(NC(=O)C(=O)N/N=C/c1ccc(Cl)cc1)c1ccccc1 (configuration not stated) | -1.64 | 
CC1CCC(N2CC(=O)N(CCC3=CCCCC3)C(c3ccc(F)cc3)C2=O)CC1 (configuration not stated) | 3.29 | 
COc1cc(OC)cc(-c2nc(=S)n3ccsc3n2)c1 | 4.32 | 
Oc1cccc2ccc(/C=C/c3ccc(Br)s3)nc12 |  | 6.75 µM (active)
Cc1ccc(NC(=O)Cn2c(=O)n(-c3ccccc3)c(=O)c3c4c(sc32)CCCC4)cc1 | 2.01 | 
COc1ccc(NC(=O)c2ccco2)cc1NC(=O)COc1ccc(C)c(C)c1 | -0.508 | 
COc1ccc(NC(C)=O)cc1NC(=O)CN1CCN(c2ccc(F)cc2)CC1 | 1.43 | 
Cc1nnc(SCC(=O)NCCOc2ccc(Cl)cc2)n1-c1ccccc1 | -2.21 | 
O=C(Nn1c(SCc2ccc([N+](=O)[O-])cc2)nc2ccccc2c1=O)c1ccc(F)cc1 |  | 16.9 µM (active)
Cc1ccc(S(=O)(=O)N2CCCc3cc(NS(=O)(=O)c4cc(C)ccc4C)ccc32)cc1 | -7.12 | 
COc1ccc(/C=C/C(=O)Nc2ccc(C)cc2)cc1S(=O)(=O)N1CCOCC1 | -3.53 | 
Cc1nnc(SCc2nc3ccccc3nc2C)s1 | -1.45 | 
COc1ccc(S(=O)(=O)NCC(=O)NCc2cc(=O)n(C)c(=O)n2C)cc1F | 4.13 | 
CC(C)(C)C1CCc2c(sc(NC(=O)c3ccccc3F)c2C(=O)N2CCCCC2)C1 (configuration not stated) | -0.0444 | 
CC(C)CCN1CCC(C)(NC(=O)c2ccccc2)C1=O (configuration not stated) | 0.614 | 
COc1cc(/C=N/NC(=O)c2cc(C)n(-c3ccc(F)cc3)c2C)cc(OC)c1O |  | 15.1 µM (active)
CCc1cccc(-n2nnc(-c3nsc(NC(=O)c4ccc(C)cc4)n3)c2C)c1 | -2.73 | 
CCc1ccc2ncc3c(-c4ccc(C)cc4)nn(CC(=O)NCc4ccccc4)c3c2c1 | 2.49 | 
O=C(CCC1N=C2c3ccccc3N=C(SCc3ccccc3F)N2C1=O)NCCc1ccccc1 (configuration not stated) | -5 | 
Cc1ccc(C)c(OCCC(=O)Nc2cccc(S(=O)(=O)N3CCCC3)c2)c1 | -0.118 | 
COc1cc(-c2nn3c(-c4cccc(C)c4)nnc3s2)cc(OC)c1OC | 7.07 | 
Cc1nn2c(=O)cc(COC(=O)c3cccc(NC(=O)COc4ccccc4Cl)c3)nc2s1 |  | 3.01 µM (active)
COc1ccc(-c2onc(C)c2C)cc1S(=O)(=O)NCCc1ccccc1 | -11.2 | 

SMILES | activity change, negative = inhibition [%] | Potency
CC(C)OCCCNC(=O)CNC(=O)c1cccs1 | 0.296 | 
Cn1nnc2c(N3CCN(c4ccccc4)CC3)ncnc21 | -8.03 | 
COc1ccc(CCNC(=O)c2cn(C)c3ccc(S(=O)(=O)N(C)C4CCCCC4)cc3c2=O)cc1OC | -1.48 | 
COc1ccc(-c2nn(-c3ccccc3)cc2/C=N/Nc2ccccn2)cc1OC |  | 10.7 µM (active)
Nc1ccc(-c2sc(N)nc2-c2ccccc2)cc1 | -1.44 | 
CCOC(=O)c1[nH]c(C)c(CCC(=O)N2CCN(c3ccccc3)CC2)c1C | -3.07 | 
Cc1oc2ccc(O)c(CN3CCC(C)CC3)c2c1C(=O)Nc1ccccc1 | -3.71 | 
COc1ccc(N2CCN(S(=O)(=O)c3ccc(-c4coc(C)n4)cc3)CC2)cc1 | 3.39 | 
Cc1sc2ncnc(N3CCC(C(=O)Nc4ccc(F)cc4Cl)CC3)c2c1C | 1.82 | 
COc1ccc(C(=O)COC(=O)COc2ccc(C)c(C)c2)cc1 | -17.9 | 
O=C(NCc1ccccn1)c1cc(-c2ccccc2Cl)on1 |  | 10.7 µM (active)
COC(=O)c1ccc(NS(=O)(=O)c2cc3c4c(c2)C(C)C(=O)N4CCC3)cc1 (configuration not stated) | -0.997 | 
CSc1ncccc1C(=O)Nc1nc2ccc(F)cc2s1 |  | 19 µM (active)
COc1cccc(C2=CC(=O)C[C@H](c3ccc(F)cc3)C2)c1OC | -9.98 | 
COc1cccc(OC)c1OCCN1CCN(C(=O)c2ccco2)CC1 | 0.921 | 
CC(=O)Nc1ccc(S(=O)(=O)N2CCN(c3ccccc3)CC2)cc1 | -1.03 | 
c1ccc(CNc2ncnc3[nH]ncc23)cc1 | -3.6 | 
Cc1ccc2nc(C)c3c(c2c1)N(c1ccccc1)CC3 | 0.878 | 
CC(C)NS(=O)(=O)c1ccc(NC(=O)C2CCCCC2)cc1 | 3.94 | 
O=C(CSc1nc(Nc2ccc(F)c(F)c2)c2ccccc2n1)c1ccc(Cl)cc1 | -3.03 | 
Cc1nc(N2CCOCC2)nc2c1CCCC2 | -5.44 | 
